Laboratory results as given in PubChem BioAssay AID1671202 (University of Kansas High Throughput Screening Laboratory, 2021).
Several values for one entry are separate records, joined by “and”; a condition that tells them apart may be missing. Equal entries are not always repeated. About 6,900 (3.6%) of roughly 190,000 compounds were called active. This is one part of a sample in which actives are shown more often than they occur. Cut-off read from the data, not from the text of the source: active = inhibition above about 50%; inactive = the rest. Where a structure was tested more than once in an assay, its records may differ in their call.

target: Huntingtin (Homo sapiens) (UniProt P42858); experiment: mutant huntingtin-calmodulin interaction inhibitors – biochemical, AlphaScreen, primary screen (AID 1671202); conditions: AlphaScreen His-mHTT/GST-CaM binding, luminescence; at 15 µM, stronger effect = higher value;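 note: 0% = both proteins with DMSO and 100% = one protein alone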
Sequence (P42858 whole entry, looked up, stated change not applied): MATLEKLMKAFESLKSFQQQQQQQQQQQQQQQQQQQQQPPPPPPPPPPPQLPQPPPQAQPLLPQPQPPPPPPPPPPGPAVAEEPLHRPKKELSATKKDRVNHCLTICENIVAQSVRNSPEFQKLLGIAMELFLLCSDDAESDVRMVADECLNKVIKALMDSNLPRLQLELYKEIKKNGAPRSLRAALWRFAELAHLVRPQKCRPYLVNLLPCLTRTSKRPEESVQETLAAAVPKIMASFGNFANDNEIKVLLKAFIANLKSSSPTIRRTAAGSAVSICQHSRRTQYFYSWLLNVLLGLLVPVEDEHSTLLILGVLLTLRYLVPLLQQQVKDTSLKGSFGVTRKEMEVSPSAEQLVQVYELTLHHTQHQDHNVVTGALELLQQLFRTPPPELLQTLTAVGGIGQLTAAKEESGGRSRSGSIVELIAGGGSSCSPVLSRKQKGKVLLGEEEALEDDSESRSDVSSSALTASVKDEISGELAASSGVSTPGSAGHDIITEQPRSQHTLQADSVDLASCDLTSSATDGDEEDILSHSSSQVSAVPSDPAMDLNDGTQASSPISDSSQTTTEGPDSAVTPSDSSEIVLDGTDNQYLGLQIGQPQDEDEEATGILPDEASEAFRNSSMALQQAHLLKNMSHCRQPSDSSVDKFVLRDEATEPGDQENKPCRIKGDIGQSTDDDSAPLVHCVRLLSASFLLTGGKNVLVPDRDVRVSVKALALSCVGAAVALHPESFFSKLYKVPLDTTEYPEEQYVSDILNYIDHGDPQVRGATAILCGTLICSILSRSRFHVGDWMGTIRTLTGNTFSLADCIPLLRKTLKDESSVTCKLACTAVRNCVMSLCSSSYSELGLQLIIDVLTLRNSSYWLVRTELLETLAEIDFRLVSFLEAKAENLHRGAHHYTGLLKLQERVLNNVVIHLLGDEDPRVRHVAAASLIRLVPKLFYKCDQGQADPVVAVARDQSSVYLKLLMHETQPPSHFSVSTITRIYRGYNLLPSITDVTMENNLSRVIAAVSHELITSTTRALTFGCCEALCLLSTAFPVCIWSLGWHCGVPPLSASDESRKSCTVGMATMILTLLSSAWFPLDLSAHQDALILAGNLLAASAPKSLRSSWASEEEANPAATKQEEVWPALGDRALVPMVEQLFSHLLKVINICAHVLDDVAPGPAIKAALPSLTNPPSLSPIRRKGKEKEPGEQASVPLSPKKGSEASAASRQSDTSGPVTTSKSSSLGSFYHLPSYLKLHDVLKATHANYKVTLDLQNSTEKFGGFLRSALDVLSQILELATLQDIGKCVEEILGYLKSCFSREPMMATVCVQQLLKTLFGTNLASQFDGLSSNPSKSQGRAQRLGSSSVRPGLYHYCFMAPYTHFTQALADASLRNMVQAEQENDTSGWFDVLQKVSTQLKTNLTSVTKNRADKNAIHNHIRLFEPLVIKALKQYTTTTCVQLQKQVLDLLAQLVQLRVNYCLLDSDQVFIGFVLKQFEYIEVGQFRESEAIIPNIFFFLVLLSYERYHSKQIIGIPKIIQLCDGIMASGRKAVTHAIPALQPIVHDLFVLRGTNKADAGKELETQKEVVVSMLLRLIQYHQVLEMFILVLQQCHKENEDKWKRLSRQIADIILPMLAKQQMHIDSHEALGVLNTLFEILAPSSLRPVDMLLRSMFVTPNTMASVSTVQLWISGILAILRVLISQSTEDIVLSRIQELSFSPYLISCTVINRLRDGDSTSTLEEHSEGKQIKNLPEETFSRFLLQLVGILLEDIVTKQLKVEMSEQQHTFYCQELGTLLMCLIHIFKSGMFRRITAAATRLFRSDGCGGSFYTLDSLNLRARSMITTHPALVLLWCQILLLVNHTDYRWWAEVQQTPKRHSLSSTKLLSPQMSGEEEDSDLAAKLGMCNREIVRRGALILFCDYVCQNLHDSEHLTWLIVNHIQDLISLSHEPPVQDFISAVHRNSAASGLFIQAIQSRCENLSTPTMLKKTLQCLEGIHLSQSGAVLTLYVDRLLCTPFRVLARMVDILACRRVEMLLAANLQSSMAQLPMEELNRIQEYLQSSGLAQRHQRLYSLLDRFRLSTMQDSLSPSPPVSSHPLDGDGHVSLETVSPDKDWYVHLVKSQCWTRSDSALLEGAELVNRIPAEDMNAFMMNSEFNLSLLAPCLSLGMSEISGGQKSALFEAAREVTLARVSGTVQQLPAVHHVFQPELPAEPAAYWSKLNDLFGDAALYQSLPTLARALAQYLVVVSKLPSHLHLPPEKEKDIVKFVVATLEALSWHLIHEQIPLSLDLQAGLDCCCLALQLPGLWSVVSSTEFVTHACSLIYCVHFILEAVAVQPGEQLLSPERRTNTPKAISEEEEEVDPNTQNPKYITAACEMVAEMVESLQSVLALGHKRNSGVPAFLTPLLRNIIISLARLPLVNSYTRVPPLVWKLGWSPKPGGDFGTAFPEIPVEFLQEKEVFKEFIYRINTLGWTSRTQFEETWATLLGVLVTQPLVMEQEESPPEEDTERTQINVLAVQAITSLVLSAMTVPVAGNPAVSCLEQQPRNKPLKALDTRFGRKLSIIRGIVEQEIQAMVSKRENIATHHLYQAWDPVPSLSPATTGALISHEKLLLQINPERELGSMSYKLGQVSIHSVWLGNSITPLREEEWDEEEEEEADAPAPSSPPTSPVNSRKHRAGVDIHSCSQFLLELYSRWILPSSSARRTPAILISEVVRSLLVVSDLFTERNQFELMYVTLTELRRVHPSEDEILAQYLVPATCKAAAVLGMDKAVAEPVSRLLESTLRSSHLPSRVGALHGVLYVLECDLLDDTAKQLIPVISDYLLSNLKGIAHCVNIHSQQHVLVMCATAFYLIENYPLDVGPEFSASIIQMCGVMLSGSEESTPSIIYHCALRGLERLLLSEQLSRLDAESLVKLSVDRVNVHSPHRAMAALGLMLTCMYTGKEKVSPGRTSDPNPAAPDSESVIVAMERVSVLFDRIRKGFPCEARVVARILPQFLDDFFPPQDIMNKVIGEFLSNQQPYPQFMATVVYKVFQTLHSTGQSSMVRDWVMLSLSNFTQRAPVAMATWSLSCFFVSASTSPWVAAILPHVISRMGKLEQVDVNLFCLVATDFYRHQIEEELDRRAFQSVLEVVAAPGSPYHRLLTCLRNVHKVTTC

Row | Compound | inhibition
1 | CCCNc1cc(N2CCC(CCC(=O)NCc3ccccn3)CC2)ncn1 | 1.6% (inactive)
2 | Cc1cc(N2N=NC3C(=O)N(c4ccc(F)cc4)C(=O)C32)ccc1Br (stereo unspecified) | -11.3% (inactive)
3 | Nc1nc(-c2cc3cc(Br)cc(Br)c3oc2=O)cs1 | -7% (inactive)
4 | COc1ccc(C2=N/C(=C\c3cccc([N+](=O)[O-])c3)C(=O)O2)c(Br)c1 | 3% (inactive)
5 | COc1ccc2nc3sc(C(=O)NCc4ccco4)cc3cc2c1 | 61% (active)
6 | CNC(=O)c1c(NC(=O)c2ccc(Br)s2)sc(C)c1C | -10.4% (inactive)
7 | CC1(C)CC(=O)C(C(=N)CC2CC(=O)NC(=O)C2)=C(O)C1 | 3% (inactive)
8 | O=C(C=Cc1ccco1)NCC1COC2(CCCCC2)O1 (stereo unspecified) | -5.5% (inactive)
9 | CCC(=O)Nc1cccc(NC(=O)c2ccc(C(C)C)cc2)c1 | 0.3% (inactive)
10 | O=[N+]([O-])C(=C1SCCS1)C(=C(Cl)Cl)N1CCCC1 | 62% (active)
11 | COc1ccc(C2CC(c3ccccc3)=NN2C(=O)c2ccc(Br)o2)cc1 (stereo unspecified) | -1% (inactive)
12 | C=CCNC(=O)C(=O)NCc1ccccn1 | -1.5% (inactive)
13 | COc1ccc(C2CC(c3cccc(F)c3)=NN2C(=O)CN2CCCCC2)cc1 (stereo unspecified) | 36.7% (inactive)
14 | COc1ccc(C2CC(C(F)(F)F)n3ncc(C(=O)Nc4cc(C)ccc4C)c3N2)cc1OC (stereo unspecified) | 27% (inactive)
15 | CCC(C(=O)NCC(C)(O)CCSC)c1ccccc1 (stereo unspecified) | -4.2% (inactive)
16 | COc1ccc(CCNc2nc(C)nc3sc(C)cc23)cc1OC | 0% (inactive)
17 | CCC(Sc1nc2n[nH]c(C)c2c(=N)n1-c1ccc(OC)cc1)C(=O)Nc1ccccc1OC (stereo unspecified) | 30% (inactive)
18 | NC(=O)c1ccc2[nH]c3c(c2c1)CCCC3 | 12.3% (inactive)
19 | CC1(C)CC(=O)C2=C(C1)c1c(ccc3ncccc13)NC2c1ccc([N+](=O)[O-])cc1 (stereo unspecified) | 54% (active)
20 | CCOc1ccc(-c2cc(C(=O)NCc3ccccn3)c3ccccc3n2)cc1 | -9.8% (inactive) and 70% (active)
21 | Cc1nc2n(n1)C(c1ccc(Cl)cc1)C=C(c1ccc(Cl)cc1)N2 (stereo unspecified) | 31% (inactive)
22 | CCNc1cc(N2CCC(CCC(=O)NCC(C)C)CC2)ncn1 | 0.14% (inactive)
23 | CCCNC(=O)Cc1cn(C)c2ncccc12 | -16.2% (inactive)

Row | Compound | inhibition
24 | Cc1nc(N)sc1-c1csc(Nc2cccc([N+](=O)[O-])c2)n1 | 91.9% (active)
25 | N#CCOc1ccc2c(=O)c(-c3ccccc3)coc2c1 | -3% (inactive)
26 | COc1cccc(C(=O)Nc2c3c(nn2-c2ccc(Cl)cc2)CSC3)c1 | 41% (inactive)
27 | CCOC(=O)N1CCCN(C(=O)OCC)CC1 | -5.6% (inactive)
28 | COc1cccc(/C=C2\SC(=N)N(c3ccc(F)cc3)C2=O)c1 | 3% (inactive)
29 | CC(=O)N1CCc2[nH]c3ccc(C(=O)NCCc4ccccn4)cc3c2C1 | 58.7% (active)
30 | COCCN=C1Nc2ccccc2CNC12CCN(C(=O)c1cccc(C(F)(F)F)c1)C2 (stereo unspecified) | 18.7% (inactive)
31 | COc1ccc(NC(=O)N2CCCC2c2nc(-c3ccc(F)cc3F)no2)cc1F (stereo unspecified) | 5.86% (inactive)
32 | COc1cc(OC)cc(C(=O)N2CCc3c(c(C(=O)NCc4cccc(C)c4)nn3C)C2)c1 | 40.8% (inactive)
33 | COc1cc(OC)c(NC(=O)N2CC3CCCN3c3ccccc32)cc1Cl (stereo unspecified) | 38.8% (inactive)
34 | O=C(CSc1nc2[nH]ncc2c(=O)n1-c1ccccc1)NCc1cccc(Cl)c1 | 8% (inactive)
35 | Cc1nn(C)c(C)c1Nc1ccc(N2C(=O)CCCC2=O)cc1[N+](=O)[O-] | 1% (inactive)
36 | CCCC(=O)NC(Nc1ccccc1OC)C(Cl)(Cl)Cl (stereo unspecified) | -3% (inactive)
37 | CC(=O)NCCc1csc(C2CCN(C(=O)C3(c4ccccc4)CC3)CC2)n1 | 0.81% (inactive)
38 | Cc1ccc(NC(=O)C2CCc3sc(C(=O)N(C)C)cc3C2)cc1Cl (stereo unspecified) | 5.44% (inactive)
39 | COc1ccc(C=CC(=O)NCCN2CCn3cc(OC)c(=O)cc3C2=O)cc1OC | -2.5% (inactive)
40 | COc1ccc(OC)c(CN2CCc3nc(N4CCOCC4)ncc3C2)c1 | 13.8% (inactive)
41 | CC(C(=O)Nc1ccc(Cl)c(C(F)(F)F)c1)N1C(=O)c2ccccc2C1=O (stereo unspecified) | 24% (inactive)
42 | COc1ccc(C2=NN3COc4ccc(Cl)cc4C3C2)cc1 (stereo unspecified) | 27% (inactive)
43 | CC(=O)c1c(C(C)=O)c(C)n(Cc2ccco2)c1C | 1.2% (inactive)
44 | CCCC(=O)NC(c1ccccc1OC)c1cc([N+](=O)[O-])c2cccnc2c1O (stereo unspecified) | 100% (active)
45 | O=C(N1CCCC1)C12CC3CC(C1)CC(c1ccccc1)(C3)C2 | 2.5% (inactive)
46 | O=C(Cc1ccccc1)NC(Nc1ccccc1Cl)C(Cl)(Cl)Cl (stereo unspecified) | 20% (inactive)

Row | Compound | inhibition
47 | COc1ccc(C2CC(c3ccc(C)cc3)Nc3nc(N)nn32)cc1 (stereo unspecified) | 11.1% (inactive)
48 | CC(=O)N(C)CC(=O)N1N=C(c2ccccc2Cl)CC1c1ccccc1Cl (stereo unspecified) | 56.2% (active)
49 | CC(C)(C)C(O)CCNC(=O)c1cccc(F)c1 (stereo unspecified) | -16.4% (inactive)
50 | COc1cc(-c2ccc(O)c(O)c2)cc(=O)c2c(C)oc(C)c12 | 49% (inactive)
51 | CCCC(O)=C1C(=O)CC(C)(C)CC1=Nc1cccc([N+](=O)[O-])c1 | -1.5% (inactive)
52 | O=C1OC(c2cccc(Br)c2)=N/C1=C\c1ccc(I)cc1 | 5% (inactive)
53 | Cc1cccc(NS(=O)(=O)c2ccc3[nH]c4c(c3c2)CCCC4)c1 | 98.9% (active)
54 | c1ccc2c(c1)CCN2c1nc(N2CCOCC2)c2n[nH]nc2n1 | 83.5% (active)
55 | Brc1ccc(CNC23CN4CN(CN(C4)C2)C3)cc1 | 2% (inactive)
56 | O=C(CSc1nc2ccsc2c(=O)n1Cc1ccccc1F)NC1CCCC1 | -3% (inactive)
57 | COc1cccc(NC(=O)c2cc3cc4cc(OC)ccc4nc3s2)c1 | 7% (inactive)
58 | O=C(CSc1cccc2cccnc12)Nc1ccc(Br)cc1 | 3.8% (inactive)
59 | Cc1ccc(C(=O)N2CCN(c3ccccc3)CC2)cc1 | 0.5% (inactive)
60 | CC(=O)Nc1ccc(N/C=C(\C#N)c2nc(-c3ccccc3)cs2)cc1 | 4% (inactive)
61 | CCc1ccc(S(=O)(=O)N=C2C=C(Nc3ccc(OC)cc3)C(=O)c3ccccc32)cc1 | 91% (active)
62 | COCc1cc(C)nc2sc(C(=O)N(c3ccccc3)c3ccccc3)c(N)c12 | -19% (inactive)
63 | CN(C)c1ncccc1NC(=O)c1cccc(C#N)c1 | 0% (inactive)
64 | COC1=C(N2CCOCC2)C(=O)c2ccccc2C1=O | -2.9% (inactive)
65 | CC(=O)NC1CCN(c2ccccc2C(=O)N(C)C2CCCCC2)CC1 | 11.4% (inactive)
66 | COc1ccc(-c2cc3c(c4c2ccn4C)C2CCC3C2)cn1 (stereo unspecified) | 52.6% (active)
67 | COc1ccc(C2C3=C(CC(C)(C)CC3=O)N=C3c4ccccc4C(=O)C32)cc1 (stereo unspecified) | 62% (active)
68 | COc1cccc(CN2COc3ccc4c(c3C2)OC(=Cc2ccc(OC)c(OC)c2OC)C4=O)c1 | 35.7% (inactive)
69 | CC1CCN(CCNC(=O)CN2C(=O)C3CCCN3C(=O)c3ccc(F)cc32)CC1 (stereo unspecified) | 1.11% (inactive)

Row | Compound | inhibition
70 | Nc1ncnc(NCc2cccc(Cl)c2)c1[N+](=O)[O-] | 3% (inactive)
71 | CC1CCN(c2ccc([N+](=O)[O-])c(SCCO)c2)CC1 | 24% (inactive)
72 | Cc1cc(C)c(Cc2c(C)nc3c(C(=O)NC4CCCC4)cnn3c2C)c(C)c1 | -6% (inactive)
73 | CC1=NN2C(C1)c1ccccc1OC2c1ccc(Cl)cc1 (stereo unspecified) | -1% (inactive)
74 | COCCNC(=O)C1Cc2ccccc2N2CCN(c3ccccc3)CC12 (stereo unspecified) | 11.4% (inactive)
75 | COCCN=C1Nc2ccccc2NC12CCCN(S(=O)(=O)c1cccc(OC)c1)C2 (stereo unspecified) | 11.2% (inactive)
76 | COc1ccc(SC[C@H](Cc2ccccc2)N2CCN(CCc3ccccc3)CCC2=O)cc1 | 92.2% (active)
77 | COc1ccc(NC(=O)C[C@H]2C(=O)N(CCc3ccccc3)C[C@@H]2C)cc1 | -5.1% (inactive)
78 | O=C(CCC(=O)N1CC2CCCN2c2ccccc21)NCc1cccc(Br)c1 (stereo unspecified) | 36.6% (inactive)
79 | COc1ccc(CNC(=O)C(=O)Nc2ccc(OC)cc2)cc1 | -2.2% (inactive)
80 | COc1ccc(Cl)cc1NC(=O)C1CC(=O)N(c2ccc3c(c2)CCN3C(C)=O)C1 (stereo unspecified) | 2.25% (inactive)
81 | Cc1nnc2ccc(S(=O)(=O)N(Cc3ccc(F)cc3)c3ccccc3)cn12 | 54.8% (active)
82 | COc1ccccc1N1CCN(C(=O)CSCc2ccccc2C)CC1 | 66.4% (active)
83 | O=C(Nc1ccccc1)Oc1cccc2cccnc12 | 93.6% (active)
84 | O=C(NCc1ccc(F)cc1)C1CCN(c2nccn3nc(-c4ccc(F)cc4)cc23)CC1 | 4.41% (inactive)
85 | O=C(Cc1ccc(F)cc1Cl)N1CCCC1c1cccc(F)c1 (stereo unspecified) | -1.36% (inactive)
86 | CC(=O)NC(=Nc1nc(C)cc(C)n1)Nc1cccc(C)c1C | 0% (inactive)
87 | CN1CCN(Cc2c(O)ccc3c2OC(=Cc2cc4cc(Br)ccc4o2)C3=O)CC1 | 61.5% (active)
88 | COc1ccc(C2=NC3(CCCCC3)N(CC(=O)Nc3ccc4c(c3)OCO4)C2=O)cc1 | 3.31% (inactive)
89 | O=C(Nc1ccc(N2CCN(C3CCCC3)C2=O)nc1)c1cc(F)cc(F)c1 | -7.5% (inactive)
90 | NS(=O)(=O)c1ccc(C(=O)NCCOc2ccc(-c3ccccn3)nn2)cc1 | 100% (active)
91 | CC1(C)C2CCC1(C)C(OCC(O)CN1CCOCC1)C2 (stereo unspecified) | 2.6% (inactive)
